Entries with a potency or affinity are not part of this list. Activity calls are given as the source filed them.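 Rule for the calls: active = Loss of cell signal with fitted half-effect dose at or below twice the top valid tested dose; inconclusive = Poor fit, or flat fit from -70 to -30 percent; inactive = Half-effect above limit, rising signal, or flat within 30 percent.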

A short description of the test: HEK293T cell cytotoxicity, dose response, cytotoxicity control for HIV Vif inhibitor project, cherry-picks (AID 652208). To be noted: HEK293T viability, CellTiter-Glo luminescence, 24 h; series mostly up to 26 µM.
Turning to `COCc1cc(C)nc(SCC(=O)Nc2cccc3cccnc23)c1C#N`, the compound was classed as inactive. For `COc1ccc(/C=c2\s/c(=C/C(=O)c3ccc(C)cc3)[nH]c2=O)c(OC)c1`, the outcome was inactive.

Consider `N#Cc1c(C(F)(F)F)cc(-c2ccco2)nc1SCc1ccncc1`, for which the result was inactive. Turning to `CCOc1ccc(N2C(=O)/C(=C/c3cccs3)N(CC(=O)OC)C2=S)cc1`, the call was inactive.

With `CCN(C(=O)COc1ccc(C)cc1OC)c1cccc2ccccc12`, the compound was classed as inactive.

Consider `COc1ccc(-c2cc(C(=O)Nc3ccc4c(c3)OCO4)no2)cc1`, for which the call was inactive. Take `C[C@@H]1CN([C@H](C)CO)C(=O)CCCn2cc(nn2)CO[C@H]1CN(C)C(=O)c1ccccc1`: the result was inactive. Under `CC(C)CN1C(=O)C(=O)N(CC(=O)c2ccc3c(c2)OCO3)C1=O` stands “inactive”; under `COc1ccc(CCNc2nnc(Sc3nnnn3-c3ccccc3)s2)cc1OC`, “inactive”. Turning to `COc1cccc(NC(=O)c2cc(C(=O)Nc3cccc(OC)c3)n(C)n2)c1`, the outcome was inactive. In the case of `COc1ccc(C(=O)c2sc3nc(C)cc(-c4cccs4)c3c2N)cc1OC`, the result was inactive.

Turning to `Cc1cc(OCC(C)C)ccc1/C(O)=C1/C(=O)C(=O)N(Cc2cccnc2)C1c1ccncc1` (stereo not drawn), the compound was called inactive. Turning to `CC(NC(=O)CSc1nc2c(c(C(F)(F)F)n1)CCc1ccccc1-2)c1ccccc1` (stereo not drawn), the compound was called inactive. Take `Cc1nc(C)n(CC(=O)N2CCCC(C(=O)c3ccc(C(F)(F)F)cc3)C2)n1` (stereo not drawn): the compound was classed as inactive.

Turning to `Cc1c(NC(=O)c2cc3ccccc3oc2=O)c(=O)n(-c2ccccc2)n1C`, the outcome was inactive.

Turning to `Cc1c(NC(=O)CC(O)(C(F)(F)F)C(F)(F)F)c(=O)n(-c2ccccc2)n1C`, the compound was classed as inactive. As to `CNC(=O)COc1ccccc1C(=O)Nc1ccc2c(c1)oc1ccccc12`, the compound was called inactive. Turning to `CC1(C)CC(=O)C2=C(C1)Nc1ccccc1N(C(=O)C1CC1)C2c1ccco1` (stereo not drawn), the result was inactive. In the case of `Cc1cc(-c2nnc(SCC(=O)c3ccc(Cl)cc3)o2)no1`, the compound was called inactive.

Consider `CCOC(=O)c1c(NC(=O)CCC(=O)N2CCOCC2)sc2c1CC(C)(C)OC2`, for which the outcome was inactive. Under `S=C(NC1CC1)N1CCc2ccccc2C1` stands “inactive”.

With `CC(C)(C)NC(=O)NC(=O)COc1ccccn1`, the outcome was inactive. Take `Cc1ccc(NC(=O)Cn2ncn3c(cc4ccccc43)c2=O)c(C)c1`: the call was inactive. Regarding `O=C(c1ccc(Cl)c(Cl)c1)N(Cc1ccco1)c1ccc(O)cc1`, the result was inactive. On to `COc1ccc(S(=O)(=O)Nc2cc3c(C(C)=O)c(C)oc3c3ccccc23)cc1`, for which the result was inactive. For `CC1CN(S(=O)(=O)c2cccc(C(=O)N3CCC(C(N)=O)CC3)c2)CC(C)O1` (stereo not drawn), the call was inactive. For `CN(C)C(=O)c1cc(Br)ccc1Cl`, the result was inactive. On to `CCc1nn(-c2cc(Oc3cccc4ccccc34)nc(-c3ccccc3)n2)c(N)c1C#N`, for which the compound was called inactive. Take `CCOc1ccc2nc(NS(=O)(=O)Cc3ccccc3)sc2c1`: the outcome was inactive. As for `COc1ccc(S(=O)(=O)N2c3cc(Cl)ccc3Oc3nc4ccccc4nc32)cc1`, the compound was called inactive. Turning to `Cc1ccc(N(C)S(=O)(=O)c2ccc(-c3ccc(=O)[nH]n3)s2)cc1C`, the compound was called inactive. Regarding `COc1ccc(CNC(=O)Nc2cccs2)cc1OC`, the compound was classed as inactive. Under `CCC1=Nc2cc(C(=O)NCc3ccco3)ccc2Sc2ccc(C)cc21` stands “inactive”; under `CCN(CC)C1Oc2cc3c(cc2C(c2cc(OC)c(OC)c(OC)c2)C1C)OCO3` (stereo not drawn), “inactive”; under `COc1cccc(NC(=O)CSc2nnc(Cc3ccc(OC)c(OC)c3)o2)c1`, “inactive”. For `CCOc1ccc(Nc2nc3c(C)cccc3cc2C#N)cc1`, the result was inactive. In the case of `Cc1cccc2cc(CN(CC3CCCO3)C(=O)NC3CCCCC3)c(=O)[nH]c12` (stereo not drawn), the result was inactive. Next, `COc1ccc2nc3ccccc3nc2c1NC(=O)c1ccc(Cl)cc1`: “inactive”.

For the origin of these results see PubChem BioAssay AID652208 (Broad Institute, 2013).
